Measured values: the supplement of paper PMC3334620
The full ranking holds about 33,000 sequences; the median of “E-score (-0.5 to 0.5)” is about -0.016, and the highest 2% start at about 0.3. This excerpt belongs to a sample that is enriched for the highest values.

Target: T1, Yer184c (UniProt P39961)
T1 sequence: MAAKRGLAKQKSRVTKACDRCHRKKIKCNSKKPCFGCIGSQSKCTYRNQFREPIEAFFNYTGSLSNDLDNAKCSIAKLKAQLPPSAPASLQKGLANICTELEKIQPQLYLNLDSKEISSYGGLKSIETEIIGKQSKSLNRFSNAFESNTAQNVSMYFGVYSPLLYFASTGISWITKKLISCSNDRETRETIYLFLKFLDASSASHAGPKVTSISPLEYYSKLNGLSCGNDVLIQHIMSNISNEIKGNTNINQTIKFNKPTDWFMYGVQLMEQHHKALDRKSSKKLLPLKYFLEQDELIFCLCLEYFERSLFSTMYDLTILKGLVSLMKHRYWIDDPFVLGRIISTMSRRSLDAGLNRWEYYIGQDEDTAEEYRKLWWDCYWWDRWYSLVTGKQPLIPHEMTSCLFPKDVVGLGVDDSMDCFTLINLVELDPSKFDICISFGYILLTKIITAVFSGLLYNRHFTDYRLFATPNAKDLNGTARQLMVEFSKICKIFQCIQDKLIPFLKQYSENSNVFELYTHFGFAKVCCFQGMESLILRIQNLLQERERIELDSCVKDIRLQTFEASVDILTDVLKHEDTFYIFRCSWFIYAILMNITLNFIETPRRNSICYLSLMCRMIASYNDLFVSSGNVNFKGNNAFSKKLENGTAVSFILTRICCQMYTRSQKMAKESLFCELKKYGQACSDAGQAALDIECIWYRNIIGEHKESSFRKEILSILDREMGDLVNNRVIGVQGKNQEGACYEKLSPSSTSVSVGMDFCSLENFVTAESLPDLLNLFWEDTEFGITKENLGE
Assay: PBM E-score (8-mer binding enrichment) (E-score (-0.5 to 0.5)); higher = stronger / more preferred TF binding
Details: protein concentration: 100 nM; construct: GST-full length
Protocol: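 Universal 'all 10-mer' protein binding microarrays (Agilent AMADID 015681) probed with GST-tagged S. cerevisiae TFs (full-length or DBD) made by in vitro transcription/translation (PURExpress), about 100-200 nM. Bound TF was detected with fluorescent anti-GST. Each ungapped 8-mer (which stands for itself and its reverse complement) is scored by the PBM enrichment score (E-score), a modified Wilcoxon-Mann-Whitney statistic from -0.5 to +0.5, computed with the Universal PBM Analysis Suite. Scale: above 0.35 generally sequence-specific binding.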

Row | Sequence | PBM E-score
1 | ATGCTAAA | 0.0332
2 | ACCCGGGT | 0.299
3 | AGTGCCAG | -0.28
4 | CGAAATAA | 0.255
5 | ACGCTTCC | 0.0165
6 | AAGCCGAG | 0.286
7 | ACTAGGAA | -0.177
8 | AGGTCCGA | 0.197
9 | AGACCCCG | 0.08
10 | CCTTGCTC | -0.141
11 | GCGAAATA | 0.206
12 | GGCTTAAC | -0.0348
13 | ACCCCACA | -0.308
14 | CCGATTCC | 0.164
15 | AGAGATCC | -0.00438
16 | AATCGGAC | 0.152
17 | ATTCCCCG | 0.117
18 | AAGCCGTA | 0.224
19 | TACCGGAA | 0.409
20 | TCAACACA | 0.179
21 | AATGGCCG | 0.0612
22 | TCGGTTCA | 0.148
23 | ATACTCGA | -0.0376
24 | TCGGCACA | 0.307
25 | GATTCGGC | 0.364

Row | Sequence | PBM E-score
26 | ACGGAACC | 0.329
27 | ATTTCCGC | 0.307
28 | AAAGCCGC | 0.188
29 | CATTAGGG | -0.12
30 | ACGCTTTA | -0.0723
31 | AGGCGATC | -0.168
32 | GTCGGAAA | 0.318
33 | GGATTCCC | -0.173
34 | ACATCCGT | 0.167
35 | CCGCCGGC | 0.442
36 | CTTCGCGA | 0.0769
37 | GTGCCGGA | 0.305
38 | AAAGAGCG | 0.00323
39 | CGGCCGGC | 0.42
40 | GTATCGGA | 0.208
41 | GACCCGGA | 0.212
42 | TATTCGGA | 0.356
43 | CCTAGTTA | 0.0429
44 | TCGGATCA | 0.31
45 | AGCCGACT | -0.00308
46 | AATGGCCA | -0.256
47 | GGGGTACA | -0.111
48 | CCGAATTC | 0.334
49 | ACGGCAAA | 0.211
50 | GATGAGCA | 0.0238

Row | Sequence | PBM E-score
51 | CATGCCAG | -0.161
52 | CGCCCGGC | 0.213
53 | CAATTTGC | -0.0817
54 | GTAATTAA | 0.143
55 | ATTGTGAG | 0.09
56 | AACGGAGT | 0.312
57 | CATGAGAC | -0.0666
58 | AGCCAAGG | -0.16
59 | AGGCCGGC | 0.265
60 | CCGGCCTA | 0.28
61 | GTCCGGCA | 0.285
62 | CACCCGGC | 0.15
63 | GGGAATCA | 0.0818
64 | CTCGAAAA | -0.0323
65 | CCGGATCG | 0.352
66 | ACGGCACG | 0.194
67 | AGTTTCCG | 0.392
68 | TCTATGCA | 0.0433
69 | ACCGAAGC | 0.1
70 | TACCGGGA | 0.207
71 | ACGGATAA | 0.299
72 | AAAGCGTT | -0.0919
73 | CGGACGAC | 0.23
74 | ATTTATTC | 0.329
75 | ATGACGGA | 0.198

Row | Sequence | PBM E-score
76 | CTACGCAA | -0.00413
77 | GCCGCTCA | -0.0363
78 | CGTCCGGC | 0.296
79 | AACCGAAA | 0.345
80 | GCTACTTA | -0.201
81 | GGCTGAAC | 0.0871
82 | CACAGAAC | -0.13
83 | AAGGGCGA | -0.211
84 | GGAGTACC | -0.219
85 | GTTCCGTA | 0.276
86 | TGGCTTAA | 0.175
87 | CAAACAAG | 0.0388
88 | CGACAGTC | -0.182
89 | AGCCGGCA | 0.404
90 | ACGTGCCG | 0.233
91 | GTGGCCAA | -0.156
92 | GCTCAAAA | 0.199
93 | GTTTTACA | -0.015
94 | AGACCGAT | 0.0681
95 | GCTCCGTA | 0.205
96 | TCAAGCCA | -0.0394
97 | AGAGTGAG | -0.128
98 | AATCGGAA | 0.374
99 | CACTTATC | -0.0553
100 | ACTCTTCT | -0.0645

Row | Sequence | PBM E-score
101 | TGCAAACA | -0.168
102 | CCATAACC | -0.184
103 | AATTTCCG | 0.406
104 | AGAATTGC | -0.134
105 | GCCCAAGC | -0.0265
106 | ATTTCCGG | 0.445
107 | AGTAACGG | 0.101
108 | TAAATTCA | -0.0563
109 | CCGTGCCA | -0.127
110 | ACAGCGAA | 0.117
111 | ATTAACCC | 0.0664
112 | GTCCGAAA | 0.316
113 | GTCGGAAC | 0.217
114 | ACTCGGAC | 0.208
115 | CTCCGGAG | 0.416
116 | CTCCGAAG | 0.303
117 | AGTTCCAC | -0.00257
118 | CCCTACCC | -0.256
119 | AGTTAGTG | 0.00554
120 | CGTATAAA | 0.311
121 | GGGACCGA | 0.158
122 | AGAGATCT | -0.168
123 | ATACCGAT | 0.11
124 | CATGCTTA | -0.103
125 | CCACTAAA | -0.0267

Row | Sequence | PBM E-score
126 | GCTATCCC | -0.16
127 | AGTTCACG | -0.0529
128 | AGGCATAT | 0.0107
129 | ATACGGAC | 0.117
130 | ATACACGG | 0.047
131 | CAGTCTCG | -0.0905
132 | CCGGCACC | 0.352
133 | ACTAAGGC | -0.0457
134 | GAAGGGGA | -0.201
135 | ACTCCGGC | 0.326
136 | CAACGCCG | 0.294
137 | CTTCCGGC | 0.343
138 | GCTGCACA | -0.159
139 | ATGAACAA | 0.154
140 | CGGCGACC | 0.237
141 | AATATGCA | -0.0575
142 | AGCGGAAA | 0.27
143 | AACTTACG | 0.0113
144 | AAGAGGAA | 0.23
145 | GCCGAGGA | 0.335
146 | AACGCCGT | 0.119
147 | CCGGATAA | 0.4
148 | AACGGACT | 0.14
149 | AGCCGCGA | 0.133
150 | CGGAGTGA | 0.153

Row | Sequence | PBM E-score
151 | ACCAGCTC | -0.141
152 | GCATTAAA | 0.149
153 | TCGGCTAA | 0.313
154 | GGACGCCA | -0.224
155 | GCGAGCGC | 0.0998
156 | CATCGGAA | 0.278
157 | AATAATTA | 0.299
158 | AGAACAGA | 0.0872
159 | AGTCTTGG | -0.0577
160 | ACGGTTGC | -0.129
161 | ATAGCCGG | 0.388
162 | GATCCGAA | 0.375
163 | GTACCGGA | 0.285
164 | CGGCCTTA | 0.291
165 | CGGCACTC | 0.124
166 | GCTCTTCC | 0.0925
167 | ATGGAGAG | -0.0917
168 | CCTGCTGC | -0.143
169 | CTGGAATC | -0.192
170 | CGCTATGA | -0.0231
171 | ACGGATGA | 0.0817
172 | AGAAATAA | 0.19
